# For some assays here: Potency and affinity values are given separately.
# Tests used:
# Parameters in all cases: scale not given: direction of the effect not stated beside the values
# [1] = biological target: Protein translocase subunit SecA (Escherichia coli (strain K12)) (UniProt P10408); test: Assay to Identify E. coli SecA ATPase Inhibitors; format: functional; settings: 30 µM
# [2] = biological target: T1, Ubiquitin-activating enzyme e1, putative (Leishmania donovani (strain BPK282A1)) (UniProt E9BSI1); test: Leishmania donovani Ubiquitin Activating Enzyme (LdE1); format: functional; settings: 30 µM
# T1 sequence (whole entry): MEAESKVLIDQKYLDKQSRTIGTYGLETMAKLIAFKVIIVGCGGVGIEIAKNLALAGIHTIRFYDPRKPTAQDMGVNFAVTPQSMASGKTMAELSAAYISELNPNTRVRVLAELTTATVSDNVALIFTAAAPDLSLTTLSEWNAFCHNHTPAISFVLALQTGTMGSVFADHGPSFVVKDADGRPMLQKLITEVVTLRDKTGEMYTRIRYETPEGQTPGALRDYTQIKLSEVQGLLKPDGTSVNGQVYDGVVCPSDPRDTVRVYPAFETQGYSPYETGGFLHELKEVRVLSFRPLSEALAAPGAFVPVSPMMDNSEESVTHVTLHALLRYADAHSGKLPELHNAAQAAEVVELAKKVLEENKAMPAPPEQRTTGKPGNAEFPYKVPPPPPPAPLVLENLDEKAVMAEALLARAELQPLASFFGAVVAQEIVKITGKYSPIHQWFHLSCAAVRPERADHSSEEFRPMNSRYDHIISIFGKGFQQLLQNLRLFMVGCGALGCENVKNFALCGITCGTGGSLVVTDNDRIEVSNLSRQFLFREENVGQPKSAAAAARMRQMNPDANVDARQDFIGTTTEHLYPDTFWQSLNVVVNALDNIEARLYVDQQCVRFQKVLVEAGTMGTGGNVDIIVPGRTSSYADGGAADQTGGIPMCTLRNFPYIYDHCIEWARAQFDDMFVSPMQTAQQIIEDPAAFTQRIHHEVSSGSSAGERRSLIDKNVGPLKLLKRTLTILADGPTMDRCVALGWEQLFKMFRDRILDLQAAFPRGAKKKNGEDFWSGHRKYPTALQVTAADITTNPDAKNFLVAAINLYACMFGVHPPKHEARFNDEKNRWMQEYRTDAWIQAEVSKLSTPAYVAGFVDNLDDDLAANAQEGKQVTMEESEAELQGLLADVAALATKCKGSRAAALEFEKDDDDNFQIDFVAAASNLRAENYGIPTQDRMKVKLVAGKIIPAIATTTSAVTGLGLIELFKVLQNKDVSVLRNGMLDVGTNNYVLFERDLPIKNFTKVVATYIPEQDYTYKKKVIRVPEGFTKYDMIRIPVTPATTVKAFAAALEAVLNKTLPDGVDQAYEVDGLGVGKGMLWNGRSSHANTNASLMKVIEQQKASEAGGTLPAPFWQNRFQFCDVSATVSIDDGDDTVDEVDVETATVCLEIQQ
# [3] = biological target: AMP-activated protein kinase, AMPK (Homo sapiens) (UniProt P54646+O43741+P54619+Q9UGJ0+Q9Y478+Q13131+Q9UGI9); test: AMP-dependent Kinase enzyme assay. An in vitro enzyme assay that detects ADP turnover that is directly proportional to AMPK activity. This uses naive AMPK that is activated during the assay with MK-8722; format: functional; settings: 30 µM
# [4] = biological target: Sialic acid-binding Ig-like lectin 9 (Homo sapiens) (UniProt Q9Y336); test: Hs-Siglec9 ALPHAscreen SOP 20170721; settings: 10 µM
# Trypanosoma cruzi = test: Trypanosoma cruzi phosphomannomutase and mannose-1-phosphate guanylyltransferase assay; format: functional; settings: 10 µM
# [5] = biological target: T2, Arginase-2, mitochondrial (Homo sapiens) (UniProt P78540); test: in vitro enzyme assay to detect the production of urea directly proportional to the activity of Arginase II; format: functional; settings: 33.3 µM; also: in the data most compounds retested in dose-response had high values
# T2 sequence (whole entry): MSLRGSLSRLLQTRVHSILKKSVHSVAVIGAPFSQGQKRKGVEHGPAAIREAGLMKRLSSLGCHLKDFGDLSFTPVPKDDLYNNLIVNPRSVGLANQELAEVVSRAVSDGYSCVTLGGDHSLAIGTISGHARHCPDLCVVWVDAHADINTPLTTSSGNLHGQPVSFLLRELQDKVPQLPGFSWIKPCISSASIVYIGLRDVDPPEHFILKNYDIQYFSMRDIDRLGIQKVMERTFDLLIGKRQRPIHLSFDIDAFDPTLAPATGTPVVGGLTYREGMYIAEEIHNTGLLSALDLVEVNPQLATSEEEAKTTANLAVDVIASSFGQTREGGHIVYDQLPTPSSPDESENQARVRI
# [6] = biological target: T3, Proteasome subunit beta (Trypanosoma cruzi) (UniProt O96673); test: Trypanosoma cruzi proteasome chymotrypsin-like activity (TcProtChymo) assay.; also: in the data most compounds retested in dose-response had high values; format: functional; settings: 9.37 µM
# T3 sequence (whole entry): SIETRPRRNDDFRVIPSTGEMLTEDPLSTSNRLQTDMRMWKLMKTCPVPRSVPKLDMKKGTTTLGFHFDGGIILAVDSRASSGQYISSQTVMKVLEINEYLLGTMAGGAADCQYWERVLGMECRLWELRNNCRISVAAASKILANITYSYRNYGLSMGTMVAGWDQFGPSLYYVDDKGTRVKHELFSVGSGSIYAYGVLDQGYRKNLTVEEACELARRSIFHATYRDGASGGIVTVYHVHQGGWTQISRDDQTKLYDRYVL
# Homo sapiens = species: Homo sapiens; test: To identify inhibition of the IFN signalling (Jak-Stat) pathway via expression of an eGFP reporter gene under the control of an IFN-stimulated response element (ISRE) containing MxA promoter.; format: functional; settings: 30 µM
# [7] = biological target: T4, Tyrosyl-tRNA synthetase, putative (Trypanosoma cruzi (strain CL Brener)) (UniProt Q4DSP6); test: Trypanosoma cruzi tyrosyl tRNA synthetase (TcYRS) _High Tyrosine SOP; format: functional; settings: 30 µM; also: in the data most compounds retested in dose-response had high values
# T4 sequence (whole entry): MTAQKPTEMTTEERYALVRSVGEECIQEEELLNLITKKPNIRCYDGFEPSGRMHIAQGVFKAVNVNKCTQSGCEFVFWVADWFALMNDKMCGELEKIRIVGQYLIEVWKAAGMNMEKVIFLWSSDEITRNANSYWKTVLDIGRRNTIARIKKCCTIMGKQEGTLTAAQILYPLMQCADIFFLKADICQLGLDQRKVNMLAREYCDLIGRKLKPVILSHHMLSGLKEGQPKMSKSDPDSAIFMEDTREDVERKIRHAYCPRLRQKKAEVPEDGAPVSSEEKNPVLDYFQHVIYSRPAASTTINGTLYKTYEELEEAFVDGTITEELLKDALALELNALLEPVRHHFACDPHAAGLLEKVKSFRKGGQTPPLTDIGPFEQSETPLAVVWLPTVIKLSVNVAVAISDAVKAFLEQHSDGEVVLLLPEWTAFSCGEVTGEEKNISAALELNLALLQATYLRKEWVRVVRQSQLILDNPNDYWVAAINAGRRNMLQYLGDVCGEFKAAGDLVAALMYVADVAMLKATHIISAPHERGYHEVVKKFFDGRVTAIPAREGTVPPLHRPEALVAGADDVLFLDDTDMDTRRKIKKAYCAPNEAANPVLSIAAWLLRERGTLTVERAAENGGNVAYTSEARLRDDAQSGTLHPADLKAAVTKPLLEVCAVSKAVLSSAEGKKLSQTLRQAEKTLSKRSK
# [8] = biological target: T4, Tyrosyl-tRNA synthetase, putative (Trypanosoma cruzi (strain CL Brener)); test: Trypanosoma cruzi tyrosyl tRNA synthetase (TcYRS) SOP; format: functional; settings: 30 µM
# [9] = biological target: Chromo domain-containing protein 1 (Saccharomyces cerevisiae (strain ATCC 204508 / S288c) (Baker's yeast)) (UniProt P32657); test: ScCHD-1 Enzyme Inhibition Assay; format: functional; settings: 30 µM; also: in the data most compounds retested in dose-response had high values
# Sequence of Chromo domain-containing protein 1 (Saccharomyces cerevisiae (strain ATCC 204508 / S288c) (Baker's yeast)) (P32657 whole entry, the tested form may be a part): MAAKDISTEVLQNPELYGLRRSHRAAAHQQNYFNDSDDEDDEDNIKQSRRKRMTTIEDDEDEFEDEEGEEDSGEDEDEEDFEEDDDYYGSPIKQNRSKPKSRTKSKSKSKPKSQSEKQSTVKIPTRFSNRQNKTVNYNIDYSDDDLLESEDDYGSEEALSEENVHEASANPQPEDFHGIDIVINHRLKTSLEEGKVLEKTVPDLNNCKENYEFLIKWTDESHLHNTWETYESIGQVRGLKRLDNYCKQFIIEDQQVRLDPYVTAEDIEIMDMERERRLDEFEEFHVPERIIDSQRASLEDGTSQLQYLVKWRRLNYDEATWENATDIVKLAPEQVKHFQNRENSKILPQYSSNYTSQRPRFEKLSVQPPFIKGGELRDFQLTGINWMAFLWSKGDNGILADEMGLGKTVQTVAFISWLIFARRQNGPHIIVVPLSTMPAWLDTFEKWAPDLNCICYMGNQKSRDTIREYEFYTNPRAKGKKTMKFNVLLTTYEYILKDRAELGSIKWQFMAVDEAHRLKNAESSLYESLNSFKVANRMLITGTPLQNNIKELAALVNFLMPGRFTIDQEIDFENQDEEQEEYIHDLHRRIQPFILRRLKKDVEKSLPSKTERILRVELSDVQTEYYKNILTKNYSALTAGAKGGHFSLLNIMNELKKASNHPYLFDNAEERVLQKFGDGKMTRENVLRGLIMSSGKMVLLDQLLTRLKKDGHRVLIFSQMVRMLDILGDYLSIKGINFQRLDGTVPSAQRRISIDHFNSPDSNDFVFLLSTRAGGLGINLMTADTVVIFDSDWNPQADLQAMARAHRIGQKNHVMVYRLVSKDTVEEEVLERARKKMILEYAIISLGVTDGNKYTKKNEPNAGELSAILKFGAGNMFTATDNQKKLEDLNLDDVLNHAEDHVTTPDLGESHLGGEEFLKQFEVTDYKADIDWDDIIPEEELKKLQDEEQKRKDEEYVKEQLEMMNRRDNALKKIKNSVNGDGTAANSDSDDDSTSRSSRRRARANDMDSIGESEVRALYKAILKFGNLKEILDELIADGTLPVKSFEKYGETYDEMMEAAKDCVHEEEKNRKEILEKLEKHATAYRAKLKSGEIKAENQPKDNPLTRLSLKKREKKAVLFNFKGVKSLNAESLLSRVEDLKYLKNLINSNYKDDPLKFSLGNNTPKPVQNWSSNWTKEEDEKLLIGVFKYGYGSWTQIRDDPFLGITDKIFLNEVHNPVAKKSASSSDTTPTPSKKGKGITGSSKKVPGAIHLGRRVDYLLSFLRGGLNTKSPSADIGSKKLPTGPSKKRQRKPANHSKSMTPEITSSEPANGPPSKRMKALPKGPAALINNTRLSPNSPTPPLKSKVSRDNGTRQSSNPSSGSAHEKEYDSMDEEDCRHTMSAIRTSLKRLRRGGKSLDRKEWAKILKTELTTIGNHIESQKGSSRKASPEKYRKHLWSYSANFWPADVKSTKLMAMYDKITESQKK
# Sequence of Protein translocase subunit SecA (Escherichia coli (strain K12)) (P10408 whole entry): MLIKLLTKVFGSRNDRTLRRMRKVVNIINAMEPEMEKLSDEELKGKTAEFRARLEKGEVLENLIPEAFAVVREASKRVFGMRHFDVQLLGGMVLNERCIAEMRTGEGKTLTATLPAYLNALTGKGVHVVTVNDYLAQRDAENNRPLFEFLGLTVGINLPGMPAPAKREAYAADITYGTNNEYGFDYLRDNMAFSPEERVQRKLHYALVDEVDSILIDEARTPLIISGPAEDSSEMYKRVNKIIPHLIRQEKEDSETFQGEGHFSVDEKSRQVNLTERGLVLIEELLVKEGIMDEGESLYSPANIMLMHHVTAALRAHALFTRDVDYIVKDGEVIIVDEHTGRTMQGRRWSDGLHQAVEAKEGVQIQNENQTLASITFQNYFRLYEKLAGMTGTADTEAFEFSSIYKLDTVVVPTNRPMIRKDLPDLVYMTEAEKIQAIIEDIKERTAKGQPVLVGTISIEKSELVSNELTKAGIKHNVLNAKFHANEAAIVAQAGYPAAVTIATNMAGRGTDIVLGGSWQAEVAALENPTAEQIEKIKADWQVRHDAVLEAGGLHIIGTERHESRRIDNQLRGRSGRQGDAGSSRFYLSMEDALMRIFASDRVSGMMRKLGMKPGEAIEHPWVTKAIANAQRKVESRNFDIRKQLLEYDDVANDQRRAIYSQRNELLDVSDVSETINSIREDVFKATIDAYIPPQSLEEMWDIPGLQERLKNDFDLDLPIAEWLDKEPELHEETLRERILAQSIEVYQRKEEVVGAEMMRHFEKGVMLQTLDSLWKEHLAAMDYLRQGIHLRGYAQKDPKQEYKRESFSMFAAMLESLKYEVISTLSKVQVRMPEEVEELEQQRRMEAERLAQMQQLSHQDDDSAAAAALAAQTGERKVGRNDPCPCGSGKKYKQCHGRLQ
# Sequence of Sialic acid-binding Ig-like lectin 9 (Homo sapiens) (Q9Y336 whole entry): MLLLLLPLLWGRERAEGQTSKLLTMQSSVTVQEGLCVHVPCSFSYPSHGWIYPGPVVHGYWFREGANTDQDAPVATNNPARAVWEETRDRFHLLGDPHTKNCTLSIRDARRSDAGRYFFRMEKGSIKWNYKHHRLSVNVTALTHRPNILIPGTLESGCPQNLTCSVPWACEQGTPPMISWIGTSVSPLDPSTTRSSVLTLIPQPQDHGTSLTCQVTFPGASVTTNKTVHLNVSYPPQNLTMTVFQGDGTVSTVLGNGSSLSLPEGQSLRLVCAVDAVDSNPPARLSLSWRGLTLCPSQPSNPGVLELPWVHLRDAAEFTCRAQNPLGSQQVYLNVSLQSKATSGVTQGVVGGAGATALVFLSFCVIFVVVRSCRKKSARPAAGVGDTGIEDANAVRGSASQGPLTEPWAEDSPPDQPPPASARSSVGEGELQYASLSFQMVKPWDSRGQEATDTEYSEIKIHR
Structure (SMILES),Percent Effect [1] [%],Percent Effect [2] [%],Percent Effect [3] [%],Percent Effect [4] [%],Percent Effect (Trypanosoma cruzi) [%],Percent Effect [5] [%],Percent Effect [6] [%],Percent Effect (Homo sapiens) [%],Percent Effect [7] [%],Percent Effect [8] [%],Percent Effect [9] [%]
Cc1ccc(NC2CCN(C(=O)c3ccsc3)CC2)nn1,-9.11,10.4,-1.87,1.46,-6.37,-1.07,5.57,30,6.8,9.76,-2
Cn1cccc1C(=O)N1CCn2cc(CNC(=O)CC3CC3)nc2C1,-2.92,13.3,10.1,-5.14,4.13,-0.233,6.61,0.949,8.51,16.7,-6.08
CCN(CC1CCCO1)C(=O)Nc1ccc(F)cc1OC (stereo unspecified),-3.45,17.7,-6.96,10.6,6.14,3.8,4.5,-28.1,4.43,16.5,-7.51
CCN(CC)C(=O)c1ccc(-c2ccsc2)nc1C,-1.54,6.94,5.62,-7.86,-4.37,-0.442,25.3,-1.98,4.21,5.13,-1.47
c1ccc(C2CCCN2Cc2nnnn2C2CC2)cc1 (stereo unspecified),-4.62,-6.94,-1.81,-5.25,-3.01,-1.32,9.12,-12.1,3.16,0,7.75
CCC1=N[C@@]2(CC[C@@H]3CN(CC4CC4)C[C@@H]32)C(=O)N1C,-4.94,10.8,1.5,0.724,-1.86,0.319,19.2,-28.1,0,15.4,-3.77
CCOc1ccccc1C(CC(=O)Nc1ccc(C)cn1)NC(C)=O (stereo unspecified),-3.17,10.5,7.35,5.85,6.77,1.15,4.34,4.19,8.33,17.1,-15.3
COCCN(C)Cc1ccc(OC)c(OC(F)F)c1,-0.72,0,2.88,0.875,-20.8,6.9,0.499,-9.7,-1.07,-6.17,2.42
O=C(NCC1CC1)[C@H]1C[C@@H]2CN(S(=O)(=O)Cc3ccccc3)C[C@H]1O2,-3.04,10.7,12.2,-8.26,-6.5,2.56,9.25,12.3,0,1.28,-3.45
O=C(c1cccc(CNS(=O)(=O)c2ccccc2F)c1)N1CCCC1,-3.56,15.6,1.76,3.25,2.25,0.21,5.25,24.1,5.71,18.8,-5.99
CCC(=O)N1CCC(c2nnc(Cn3cncn3)n2C2CC2)CC1,-0.998,15.3,-1.98,12.9,5.34,16.3,17.7,0.244,-1.05,15.4,-3.53
Cc1nc(CO[C@@H]2CN(Cc3cnn(C)c3)[C@@H]3COC[C@@H]32)cs1,-0.847,13.7,1.23,4.76,-2.58,1.6,7.96,2.98,3.12,11.1,3.26
CC(NC(=O)CNCCn1cccn1)c1ccc2c(c1)OCCO2 (stereo unspecified),-2.65,-7.79,0.13,7.51,5.62,1.07,7.6,-0.448,8.74,9.76,-7.52
CC(NC(=O)NCCCO)c1ccc2c(c1)OCCO2 (stereo unspecified),-1.5,16.2,0.694,-1.77,1.76,3.51,14.2,2.1,4.95,28.1,-6.78
Cc1nnc2n1CCN(C(=O)c1cc(Cl)c[nH]1)C2,-3.51,-15.8,7.83,10.9,0.376,1.92,2.84,-3.3,0.49,-4.88,3.54
CCc1nnc(CN(C)c2nc(C3CCCC3)nc3c2cnn3C)o1,-4.33,4.17,7.51,2.48,3.79,2.65,10.5,7.5,1.05,7.69,-2.84
